Source: PubChem (National Center for Advancing Translational Sciences (NCATS))
TDP1 inh – inhibitors of human tyrosyl-DNA phosphodiesterase TDP1 | hit rate 0.28% among 350,000 | recombinant TDP1, AlphaScreen DNA substrate cleavage | Potency, µM (highest dose often 130 µM), for inactives: at the highest dose activity change, negative = inhibition, hits mostly inhibitors | Q9NUW8 | AID 485290; note: potency is the fitted concentration of half-maximal effect; nearly all actives have a fitted effect of over 40% in size
Target sequence (Q9NUW8 whole entry, looked up): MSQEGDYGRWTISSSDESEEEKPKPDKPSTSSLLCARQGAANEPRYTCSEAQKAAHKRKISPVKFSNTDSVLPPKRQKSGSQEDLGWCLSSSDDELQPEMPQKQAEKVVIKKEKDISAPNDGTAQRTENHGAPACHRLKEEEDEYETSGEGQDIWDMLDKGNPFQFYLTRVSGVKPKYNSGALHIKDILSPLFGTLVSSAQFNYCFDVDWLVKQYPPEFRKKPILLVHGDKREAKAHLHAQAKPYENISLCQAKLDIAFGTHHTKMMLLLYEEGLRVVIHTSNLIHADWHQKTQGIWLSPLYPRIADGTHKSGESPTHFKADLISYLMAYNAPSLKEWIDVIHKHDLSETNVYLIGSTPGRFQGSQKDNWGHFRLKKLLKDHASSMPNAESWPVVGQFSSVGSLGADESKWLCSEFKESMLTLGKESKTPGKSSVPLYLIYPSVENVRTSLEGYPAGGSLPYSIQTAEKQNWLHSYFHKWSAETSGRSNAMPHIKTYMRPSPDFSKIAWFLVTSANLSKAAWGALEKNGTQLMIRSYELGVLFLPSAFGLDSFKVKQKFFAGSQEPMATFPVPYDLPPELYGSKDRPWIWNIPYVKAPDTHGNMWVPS
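Steps: enzyme plus compound, 15 min RT; add biotin/phosphotyrosine-FITC oligonucleotide (15 nM final), react 5 min; add donor/acceptor beads (10 ug/ml final), 10 min; read AlphaScreen. Tdp1 at 1 nM final.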
TDP1 cell noCPT – qHTS for Inhibitors of human tyrosyl-DNA phosphodiesterase 1 (TDP1): qHTS in cells in absence of CPT | DT40 Tdp1-/- hTDP1 cells, no CPT, ATP luminescence, 48 h | Potency, µM (doses to about 46.2 µM), for inactives: top-dose activity change, negative = growth inhibition, most hits filed as inhibitors | hit rate 15% among 420,000; note: potency is the fitted concentration of half-maximal effect; nearly all actives have a fitted effect of over 55% in size
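DT40 Tdp1-/-;hTDP1 cells, no CPT (DMSO vehicle only), 400 cells/well; compounds pin-transferred; ≥48 hr, 37 °C; CellTiter-Glo 30 min RT dark, luminescence read.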
IL1B secr inh – blocks inflammasome-driven IL-1 beta release; activity change, % at 57.5 µM; THP-1 LPS/ATP IL-1B secretion, AlphaLISA, 16 h; stronger effect = lower value; hit rate 4.7% among 360,000; in the data active = activity change below about -50%; inconclusive = mostly about -30% to -49%
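Secreted IL-1B measured by AlphaLISA bead assay after 16 h compound exposure of THP-1 cells; compounds (final up to 57.5 uM) added 1 h before LPS (250 ng/mL) and ATP (1.25 mM) stimulation; lower signal means less secretion.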
CtBP-E1A blk – inhibitors of CtBP/E1A interaction | AlphaScreen GST-E1A/His-CtBP binding, 1536-well; stronger effect = lower value | AID 651724 | activity change, % (no concentration beside the values) | hit rate 0.49% among 340,000; in the data active = activity change below about -65%; inconclusive = mostly about -30% to -63%
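GST-E1A and His-tagged CtBP (125 nM each as 5X stock) were preincubated with pin-transferred compound for 2 h at 37 °C in the dark, then glutathione donor and nickel acceptor beads were added for 1 h before AlphaScreen reading.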
Six1-Eya2 inh – blocks human Six1 binding to Eya2 | Q15475+O00167 | AlphaScreen GST-Six1/His-Eya2 binding, biochemical; stronger effect = lower value | activity change, % (concentration not given with the values) | hit rate 0.56% among 360,000 | AID 651725; in the data active = activity change below about -65%; inconclusive = mostly about -30% to -63%
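AlphaScreen luminescence read after one hour at 37 °C in darkness. Pin-transferred compounds met GST-Six1 and His-Eya2 protein (5X stock 250 nM/500 nM) plus glutathione donor and Ni-chelate acceptor beads (5X, 50 ug/mL).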
DT40 TDP1 CPT – DT40-hTDP1 cell growth loss with CPT | Potency, µM (highest dose often 46.2 µM), inactives show at the highest dose activity change, negative = growth inhibition, hits mostly inhibitors | chicken DT40 Tdp1-/-;hTDP1 cells + 20 nM CPT, ATP luminescence, 48 h | hit rate 12% among 420,000 | AID 686979; note: potency is the fitted concentration of half-maximal effect; nearly all actives have a fitted effect of over 55% in size
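Cell growth measured by CellTiter-Glo luminescence after a minimum 48 h, 37 C compound exposure with 20 nM CPT in Tdp1-knockout DT40 cells stably expressing hTDP1, seeded 400/well; qHTS titration format.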
Active calls of the source: *; ? = inconclusive; nt = no result shown. Most compounds without a hit are left out; they make up all but 18% or so of the library. Unless noted, calls come from the whole dose curve; as a rule, active = well fitted curve in the direction sought with a large enough effect; inconclusive = small, poorly fitted or top-dose-only effect, or another doubt; inactive = no such curve, though single readings can be large; an effect the other way counts as inactive or inconclusive. % is set by controls: 0 for no effect and ±100 for the full control effect.

SMILES	TDP1 inh	TDP1 cell noCPT	IL1B secr inh	CtBP-E1A blk	Six1-Eya2 inh	DT40 TDP1 CPT
COc1cccc(NC(=O)Cn2c(=O)oc3cc(S(=O)(=O)N4CCCCC4)ccc32)c1	0.0%	?	nt	nt	nt	?
COc1ccc(OC)c(CNc2ccc3c(c2)CCC3)c1	9.6%	16.4µM*	-27.4	-3.3	-8.4	?
Nc1cc(=O)[nH]c(SCc2ccccc2)n1	nt	4.0%	5.8	-1.9	6.1	18.8%
O=C(NCc1ccco1)c1cc(-c2cccs2)nc2ccccc12	0.0%	?	15.6	-3.5	-2.8	?
CCOC(=O)N1CCC(N2C(=O)c3ccccc3C2=O)CC1	2.6%	14.4%	-0.7	10.4	0.8	3.7%
CN(C)C(=O)CSc1cccc2cccnc12	8.7%	4.61µM*	-7.9	-94.4*	-91.4*	4.61µM*
COc1ccc(-c2cn3nc(N4CCC(C(=O)Nc5ccccc5OC)CC4)sc3n2)cc1	7.5%	?	nt	nt	nt	?
Cc1ccc(C)c(S(=O)(=O)c2cn(C)c3cc(F)c(F)cc3c2=O)c1	1.3%	-16.1%	nt	nt	nt	-17.6%
COc1ccccc1CNC(=O)CC(c1ccc(OC)c(OC)c1)N1Cc2ccccc2C1=O (centres undefined)	2.8%	?	nt	nt	nt	-9.6%
CN(C)S(=O)(=O)c1ccc(C(=O)NCc2cccs2)cc1	2.3%	1.3%	-5.1	0.2	-1.8	2.4%
Cc1ccc(-n2nnnc2SCC(=O)NCC2(N3CCOCC3)CCCCC2)cc1	8.1%	?	3.8	5.3	-0.4	?
COc1cc2ccccc2cc1C(=O)O	-2.3%	-13.9%	12.9	6.1	13.0	-1.3%
Oc1ccc(-c2n[nH]c(=S)n2-c2ccc3c(c2)OCCO3)c(O)c1	?	?	-93.7*	1.8	-4.0	?
CC(=O)N(C)c1ccc(C=C2C=Cc3ccccc32)cc1	nt	9.2µM*	-78.4*	-0.6	-19.4	9.2µM*
COc1ccccc1C=NNC(=O)c1ccccc1OCCOc1ccccc1	1.1%	?	?	-3.8	-10.9	?
COc1ccc(-c2nn(-c3ccccc3)cc2C(=O)Nc2ccccc2OC)cc1	nt	20.6µM*	nt	nt	nt	16.4µM*
Nc1c2c(nc3ccc(Br)cc13)N(Cc1ccccc1)CC2	3.0%	20.6µM*	?	nt	-1.7	?
COc1ccc(NC(=O)c2c(NC(=O)COc3ccccc3)sc3c2CCC(C)C3)cc1 (centres undefined)	nt	-25.7%	nt	nt	nt	0.6%
CCNC(=O)C1CCCN(c2nn3cc(-c4ccc(C)cc4)nc3s2)C1 (centres undefined)	3.7%	23.1µM*	nt	nt	nt	18.4µM*
CCOC(=O)c1c(NC(=O)CCC(=O)N(CC)CC)sc2c1CC(C)(C)OC2	4.2%	?	0.0	-3.2	4.3	?
c1ccc(CSc2ccc(-c3ccccn3)nn2)nc1	-2.6%	?	219.1	-94.2*	-92.9*	?
Cc1ccc(NC(=O)C2CCCC2)c(Br)c1	nt	-19.3%	-27.9	-9.0	1.0	-21.5%
Cc1c(Cl)cn2c(=O)cc(CN3CCN(c4ccccc4)CC3)nc2c1Cl	2.5%	?	42.7	nt	-2.7	-20.3%
O=C(CSc1nc(-c2ccco2)nc2cc(=O)[nH]n12)Nc1ccccc1F	nt	6.5%	nt	nt	nt	-0.5%
Cc1ccc(-n2ncc(C(=O)NCc3ccc4c(c3)OCO4)c2C2CCN(C(=O)OC(C)(C)C)CC2)cc1C	6.3%	?	nt	nt	nt	23.1µM*
CN(Cc1ccccc1F)c1nc(-c2cccs2)nc2ccccc12	3.2%	?	-11.5	18.4	25.9	?
Cc1ccc(C(=O)N2CCN(C(=O)c3ccccc3)C2c2ccc(N(C)C)cc2)cc1 (centres undefined)	0.0%	?	-4.0	-13.1	-10.7	-6.9%
